Compound activity from PubChem BioAssay.
BAZ2B block: qHTS Assay for Inhibitors of BAZ2B | Potency, µM (highest dose often 114 µM), inactives show at the top dose activity change, negative = inhibition, usual class: inhibitors | 360,000 compounds, 4.4% hits | AlphaScreen BAZ2B-H3K14Ac peptide displacement; note: % is set by controls: 0 for no effect and ±100 for the full control effect; nearly all actives have a fitted effect of over 60% in size
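Protein-peptide AlphaScreen: BAZ2B 50 nM, b-H3K14Ac 50 nM, 1x PBS pH 7.4 + 0.01% Tween-20. Preincubation 30 min RT; cpd 30 min RT (top 110 uM); beads 20 min RT, light-protected.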
Sfp inh: qHTS Assay for Inhibitors of Bacillus subtilis Sfp phosphopantetheinyl transferase (PPTase); Biochemical Sfp PPTase activity, qHTS; 310,000 compounds, 3.5% hits; 4'-phosphopantetheinyl transferase ffp (Bacillus subtilis), Q9F4F7; Potency, µM, for inactives: largest response in the series, negative = inhibition, most hits filed as inhibitors; AID 1490, 2009;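 note: the enzyme is Sfp with the accession as filed and its product quenches rhodamine fluorescence; 0% = enzyme reaction without inhibitor and -100% = no enzyme wells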
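Reaction rates are the 30-min fluorescence difference (ex 525, em 598 nm) in wells containing 15 nM Sfp, 5 uM rhodamine-CoA and 12.5 uM BHQ-2-YbbR at pH 7.6 with 10 mM MgCl2.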
PLK1 PBD inh: qHTS for Inhibitors of PLK1-PDB (polo-like kinase 1 - polo-box domain): Primary Screen. Serine/threonine-protein kinase PLK1 (Homo sapiens), P53350. 360,000 compounds, 2.8% hits. Plk1 PBD binding of FITC phosphopeptide, fluorescence polarization. Potency, µM, for inactives: max response, negative = inhibition, most hits filed as inhibitors; note: series mostly up to about 57 µM; % is set by controls: 0 for no effect and ±100 for the full control effect; nearly all actives have a fitted effect of over 65% in size
Target sequence (P53350 whole entry, looked up, the tested form may be a part): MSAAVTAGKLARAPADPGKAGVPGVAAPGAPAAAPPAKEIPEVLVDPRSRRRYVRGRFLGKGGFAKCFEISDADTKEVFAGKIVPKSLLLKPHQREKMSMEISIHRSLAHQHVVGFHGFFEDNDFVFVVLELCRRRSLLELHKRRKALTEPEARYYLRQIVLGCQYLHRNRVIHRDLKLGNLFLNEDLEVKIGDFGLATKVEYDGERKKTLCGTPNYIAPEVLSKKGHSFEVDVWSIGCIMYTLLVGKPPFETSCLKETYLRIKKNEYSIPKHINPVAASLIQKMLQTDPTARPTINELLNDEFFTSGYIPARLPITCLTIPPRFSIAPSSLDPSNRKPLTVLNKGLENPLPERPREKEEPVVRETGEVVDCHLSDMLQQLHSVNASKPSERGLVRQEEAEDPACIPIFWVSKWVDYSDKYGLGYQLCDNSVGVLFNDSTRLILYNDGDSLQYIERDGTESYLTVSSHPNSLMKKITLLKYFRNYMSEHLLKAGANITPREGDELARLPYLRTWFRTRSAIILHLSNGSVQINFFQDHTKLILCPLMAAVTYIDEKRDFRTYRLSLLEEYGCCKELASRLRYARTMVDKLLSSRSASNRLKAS
HP1b chromo inh: HTS for Inhibitors of HP1-beta Chromodomain Interactions with Methylated Histone Tails; AlphaScreen HP1-beta / biotin-H3K9me3 peptide binding; Potency, µM (doses to about 114 µM), for inactives: at the highest dose activity change, negative = inhibition, most hits filed as inhibitors; 390,000 compounds, 0.56% hits; Chromobox protein homolog 1 (Homo sapiens), P83916; AID 540317, 2011; note: nearly all actives have a fitted effect of over 70% in size
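Compound inhibition of the preformed complex between 50 nM HP1-beta and 50 nM biotinylated H3K9me3 peptide was read by AlphaScreen. Buffer was PBS pH 7.4 with 0.01% Tween-20. Incubations ran 30 min at room temperature, with 10 ug/mL donor/acceptor beads.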
JMJD2A Tudor inh: qHTS Assay for Inhibitors of JMJD2A-Tudor Domain | Lysine-specific demethylase 4A (Homo sapiens), O75164 | AlphaScreen JMJD2A-Tudor / H3K4me3 peptide binding | Potency, µM (top dose mostly 114 µM), for the others: top-dose activity change, negative = inhibition, actives largely listed as inhibitors | 390,000 compounds, 4.4% hits | AID 504339, 2011; note: % is set by controls: 0 for no effect and ±100 for the full control effect; nearly all actives have a fitted effect of over 50% in size
G9a block: qHTS Assay for Inhibitors of Histone Lysine Methyltransferase G9a; 350,000 compounds, 8.8% hits; Histone-lysine N-methyltransferase EHMT2 (Homo sapiens), Q96KQ7; G9a H3K9 monomethylation, AlphaScreen, 2 h; Potency, µM (highest dose often 102 µM), for the others: at the highest dose activity, negative = inhibition, actives largely listed as inhibitors; AID 504332, 2011; note: % is set by controls: 0 for no effect and ±100 for the full control effect; nearly all actives have a fitted effect of over 75% in size
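Step 1: enzyme (final 20 nM) with compound, 15 min RT. Step 2: substrate peptide 500 nM and SAM 20 uM, 2 h RT. Step 3: anti-H3K9me1 antibody and AlphaScreen beads, 10 min, then plate read.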
Starred values were filed as active, the others as inactive; ? = inconclusive; nt = not tested or not shown; [ ] = another dose, or the depositor's remark. Sampled rows, rich in hits. Any-hit rate of the full collection: about 12%. Calls come from the whole dose curve; as a rule, active = well fitted curve in the direction sought with a large enough effect; inconclusive = small, poorly fitted or top-dose-only effect, or another doubt; inactive = no such curve, though single readings can be large; an effect the other way counts as inactive or inconclusive. Potency is the fitted concentration of half-maximal effect.

SMILES | BAZ2B block | Sfp inh | PLK1 PBD inh | HP1b chromo inh | JMJD2A Tudor inh | G9a block
CSc1ccc(CN(C)C(=O)c2cc3ccccc3o2)cc1 | 21% | 1% | -11% | 47% | 12% | 0%
COC(=O)/C=C1\SC(=NC(=O)c2cccc([N+](=O)[O-])c2)NC1=O | -25% | ? | -25% | 0% | -24% | 35µM*
O=C(Nc1nc2ccc(F)cc2s1)C1CC(=O)N(c2ccc3c(c2)OCCO3)C1 (stereo not given) | -10% | nt | 2% | 12% | -12% | -42%[2.33 µM]
COc1ccc(N(C)S(=O)(=O)c2cccc(C(=O)NC3=NCCS3)c2)cc1 | 13% | 6% | -10% | 17% | -14% | 71µM*
CC(=O)Nc1cc(NC(C)=O)cc(-c2nc3ccccc3[nH]2)c1 | 50µM* | 12% | -11% | ? | -10% | -2%
O=C(Nc1ccccc1N1CCCCC1)c1ccc(-c2ccc(Cl)cc2)o1 | -24% | -11% | 27µM* | 6% | ? | -8%[59 µM]
O=C(NCCc1ccc(Cl)cc1)Nc1ccc(F)cc1 | -5% | 17% | 24µM* | -16% | -17%[11.4 µM] | 26%
COc1ccc(CCN2C(=O)NC(NC(=O)CC(C)C)(C(F)(F)F)C2=O)cc1OC (stereo not given) | -7% | -16% | -9% | 8% | -23% | -6%[59 µM]
Cc1c(C(=O)O)sc2nc(/C=C/c3ccccc3OC(F)F)[nH]c(=O)c12 | 71µM* | ? | -24% | ? | 16µM* | ?
CCc1ccccc1NC(=O)C(=O)NCCc1sc(-c2cccc(C)c2)nc1C | 2% | nt | nt | 19%[57 µM] | -12% | 7%[59 µM]
O=c1c2ccccc2sn1-c1cccc(Cl)c1 | nt | nt | 3µM* | nt | nt | nt
CCOc1ccccc1C(=O)Nc1cc2c(cc1N1CCCCC1)n(C)c(=O)n2C | ? | nt | nt | 7% | -12% | ?
O=C(N/N=C\CCc1ccccc1)c1ccco1 | -5% | 19% | 15µM* | ? | ? | 7%[59 µM]
CCN(CC)S(=O)(=O)c1ccc2c(c1)nc(CN(C)C(=O)Nc1ccc(F)cc1)n2C | -5% | nt | nt | 35% | -4% | ?
O=C(COc1ccc(Cl)cc1)Nc1ccccc1Cl | 18% | 7% | -7% | 35% | 17% | nt
COc1ccc(C2NC3=C(CCCC3)C(C#N)(C#N)C2(C#N)C#N)cc1 (stereo not given) | -35% | 56µM* | nt | nt | nt | 8.9µM*
CCc1ccc(OCCOCC(O)CNC2CCCC2)cc1 (stereo not given) | 1% | 5% | 1% | 17% | -1% | 7%
Cc1ccccc1CC(=O)Nc1cccnc1 | -6% | 9% | -8% | 9% | -12% | 45%
N#Cc1ccc(Oc2nc(C#N)cc(-c3ccccc3)n2)cc1 | 3% | 40µM* | -4% | 18% | -24% | -6%
Cc1ccc(-c2c[n+](Cc3ccc(Cl)cc3)c3n2CCC3)cc1 | -26% | 19% | -5% | -3% | -10% | -23%
O=C(Nc1ccc2c(c1)OCO2)C1CC(c2ccccc2Cl)=NO1 (stereo not given) | -33% | 9% | -1% | 18% | -18% | 10%[59 µM]
O=C(CN1c2ccccc2Sc2ccccc21)NNC(=S)Nc1ccc(Cl)cc1Cl | -5% | 11% | -8% | 13% | -23% | 66%[59 µM]
